# Laboratory results as given in the supplement of paper PMC7057948, “A genome-wide approach for identification and characterisation of metabolite-inducible systems” (Nature Communications, 2020).
# Legend:
# Conditions in all cases: inducer concentration 5 mM; 6 h; Cupriavidus necator H16; minimal medium + 0.4% gluconate
# [1] = test system: AcoR/P_H16_RS19445 acetoin biosensor (pEH052); experiment: relative induction of RFP reporter vs primary effector; higher = stronger activation
# Description: (§1)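 Orthogonality screen of 21 primary inducers against 21 transcription factor/inducible promoter–mRFP biosensors in C. necator H16 in minimal medium, robotic 96-well format, 5 mM inducer, 30 °C. OD-normalised RFP fluorescence was read 6 h later and expressed as relative induction (%) = 100 × (FL compound − FL uninduced)/(FL primary inducer − FL uninduced); mean of n=4. Cognate pairs (100% by definition) omitted.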
# [2] = test system: AraC/P_araBAD L-arabinose biosensor (pEH176); experiment: as above
# Description: as §1
# [3] = test system: BadR/P_H16_RS27200 cyclohexanecarboxylate biosensor (pEH159); experiment: as above
# Description: as §1
# [4] = test system: BenM/P_H16_RS09790 benzoate biosensor (pEH148); experiment: as above
# Description: as §1
# [5] = test system: FdsR/P_H16_RS03165 formate biosensor (pEH134); experiment: as above
# Description: as §1
# [6] = test system: GabR/P_H16_RS23655 GABA biosensor (pEH256); experiment: as above
# Description: as §1
# [7] = test system: HpdA/P_H16_RS24175 L-tyrosine biosensor (pEH158); experiment: as above
# Description: as §1
# [8] = test system: NahR/P_H16_RS08125 salicylate biosensor (pEH042); experiment: as above
# Description: as §1
# [9] = test system: PcaQ/P_H16_RS30145 3,4-dihydroxybenzoate biosensor (pEH161); experiment: as above
# Description: as §1
# [10] = test system: PhgR/P_H16_RS05530 phenylglyoxylate biosensor (pEH155); experiment: as above
# Description: as §1
# [11] = test system: SauR/P_H16_RS13695 sulfonatoacetate biosensor (pEH157); experiment: as above
# Description: as §1
# [12] = test system: TtdR/P_H16_RS10665 tartrate biosensor (pEH083); experiment: as above
# Description: as §1
# [13] = test system: XdhR/P_H16_RS05055 xanthine biosensor (pEH154); experiment: as above
# Description: as §1
# [14] = test system: heterologous L-rhamnose-inducible system; experiment: as above
# Description: as §1
# [15] = test system: heterologous cumate-inducible system; experiment: as above
# Description: as §1
# [16] = test system: heterologous itaconate-inducible system; experiment: as above
# Description: as §1
# [17] = test system: AcoR/P_H16_RS19445 acetoin biosensor (pEH052); experiment: relative induction of RFP reporter vs primary effector (background-corrected); higher = stronger activation of the biosensor
# Description: (§2)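 C. necator H16 strains, each carrying one of 21 transcription factor/inducible promoter–mRFP biosensor plasmids, were grown in minimal medium in 96-well plates (robotic platform). Each was exposed to 46 structurally or metabolically related compounds at 5 mM at 30 °C. OD-normalised RFP fluorescence was read 6 h later and expressed as relative induction (%) = 100 × (FL compound − FL uninduced)/(FL primary inducer − FL uninduced); mean of n=4.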
# [18] = test system: AraC/P_araBAD L-arabinose biosensor (pEH176); experiment: as above
# Description: as §2
# [19] = test system: BenM/P_H16_RS09790 benzoate biosensor (pEH148); experiment: as above
# Description: as §2
# [20] = test system: FdsR/P_H16_RS03165 formate biosensor (pEH134); experiment: as above
# Description: as §2
# [21] = test system: GabR/P_H16_RS23655 GABA biosensor (pEH256); experiment: as above
# Description: as §2
# [22] = test system: HpdR/P_H16_RS18295 3-hydroxypropanoate biosensor (pEH010); experiment: as above
# Description: as §2
# [23] = test system: KynR/P_H16_RS14030 L-kynurenine biosensor (pEH136); experiment: as above
# Description: as §2
# [24] = test system: NahR/P_H16_RS08125 salicylate biosensor (pEH042); experiment: as above
# Description: as §2
# [25] = test system: OapR/P_H16_RS01330 beta-alanine biosensor (pEH147); experiment: as above
# Description: as §2
# [26] = test system: PcaQ/P_H16_RS30145 3,4-dihydroxybenzoate biosensor (pEH161); experiment: as above
# Description: as §2
# [27] = test system: PhgR/P_H16_RS05530 phenylglyoxylate biosensor (pEH155); experiment: as above
# Description: as §2
# [28] = test system: PhhR/P_H16_RS18365 L-phenylalanine biosensor (pEH137); experiment: as above
# Description: as §2
# [29] = test system: SauR/P_H16_RS13695 sulfonatoacetate biosensor (pEH157); experiment: as above
# Description: as §2
# [30] = test system: TtdR/P_H16_RS10665 tartrate biosensor (pEH083); experiment: as above
# Description: as §2
# [31] = test system: XdhR/P_H16_RS05055 xanthine biosensor (pEH154); experiment: as above
# Description: as §2
# [32] = test system: heterologous inducible system pEH002 (rhamnose/acrylate/cumate/itaconate set); experiment: as above
# Description: as §2
# [33] = test system: heterologous inducible system pEH020 (rhamnose/acrylate/cumate/itaconate set); experiment: as above
# Description: as §2
# [34] = test system: heterologous inducible system pEH040 (rhamnose/acrylate/cumate/itaconate set); experiment: as above
# Description: as §2
# [35] = test system: heterologous inducible system pEH086 (rhamnose/acrylate/cumate/itaconate set); experiment: as above
# Description: as §2
# [36] = test system: OapR/P_H16_RS01330 beta-alanine biosensor (pEH147); experiment: relative induction of RFP reporter vs primary effector; higher = stronger activation
# Description: as §1
# [37] = test system: heterologous acrylate-inducible system; experiment: as above
# Description: as §1
# 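Throughout, for relative induction of RFP reporter vs primary effector (background-corrected): RFP excited at 585 nm with emission read at 620 nm, culture medium blanks subtracted from fluorescence and absorbance prior to normalisation.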
structure (smiles),measurement,setting,value
C=CC(=O)O [acrylate],relative induction of RFP reporter,[1],-1.36%
same,relative induction of RFP reporter,[2],-0.0252%
same,relative induction of RFP reporter,[3],-0.281%
same,relative induction of RFP reporter,[4],0.00199%
same,relative induction of RFP reporter,[5],-7.94%
same,relative induction of RFP reporter,[6],0.12%
same,relative induction of RFP reporter,[7],-0.146%
same,relative induction of RFP reporter,[8],0.00921%
same,relative induction of RFP reporter,[9],-0.175%
same,relative induction of RFP reporter,[10],-0.587%
same,relative induction of RFP reporter,[11],0.114%
same,relative induction of RFP reporter,[12],-0.0524%
same,relative induction of RFP reporter,[13],-0.215%
same,relative induction of RFP reporter,[14],0.000569%
same,relative induction of RFP reporter,[15],0.803%
same,relative induction of RFP reporter,[16],0.117%
CC(=O)CCC(=O)O [levulinic acid],relative induction of RFP reporter,[17],-2.12%
same,relative induction of RFP reporter,[18],0.00636%
same,relative induction of RFP reporter,[19],-0.0388%
same,relative induction of RFP reporter,[20],-11.8%
same,relative induction of RFP reporter,[21],-2.89%
same,relative induction of RFP reporter,[22],-0.37%
same,relative induction of RFP reporter,[23],-0.594%
same,relative induction of RFP reporter,[24],-0.0149%
same,relative induction of RFP reporter,[25],-1.91%
same,relative induction of RFP reporter,[26],-0.265%
same,relative induction of RFP reporter,[27],-0.187%
same,relative induction of RFP reporter,[28],-0.623%
same,relative induction of RFP reporter,[29],-0.0306%
same,relative induction of RFP reporter,[30],1.16%
same,relative induction of RFP reporter,[31],-0.941%
same,relative induction of RFP reporter,[32],0.0157%
same,relative induction of RFP reporter,[33],-1.82%
same,relative induction of RFP reporter,[34],-1.61%
same,relative induction of RFP reporter,[35],-0.139%
C=C(CC(=O)O)C(=O)O [itaconate],relative induction of RFP reporter,[1],7.98%
same,relative induction of RFP reporter,[2],-0.0132%
same,relative induction of RFP reporter,[3],-0.216%
same,relative induction of RFP reporter,[4],-0.0396%
same,relative induction of RFP reporter,[5],-5.89%
same,relative induction of RFP reporter,[6],-1.61%
same,relative induction of RFP reporter,[7],-0.159%
same,relative induction of RFP reporter,[8],0.0104%
same,relative induction of RFP reporter,[36],-0.257%
same,relative induction of RFP reporter,[9],-0.0579%
same,relative induction of RFP reporter,[10],-0.453%
same,relative induction of RFP reporter,[11],0.0423%
same,relative induction of RFP reporter,[12],-0.0311%
same,relative induction of RFP reporter,[13],-0.326%
same,relative induction of RFP reporter,[14],0.00546%
same,relative induction of RFP reporter,[37],-0.778%
same,relative induction of RFP reporter,[15],-0.202%
O=C(O)c1ccccc1 [benzoate],relative induction of RFP reporter,[1],4.78%
same,relative induction of RFP reporter,[2],-0.00267%
same,relative induction of RFP reporter,[3],-0.805%
same,relative induction of RFP reporter,[5],-1.25%
same,relative induction of RFP reporter,[6],-2.52%
same,relative induction of RFP reporter,[7],-0.127%
same,relative induction of RFP reporter,[8],0.078%
same,relative induction of RFP reporter,[36],-0.947%
same,relative induction of RFP reporter,[10],-0.295%
same,relative induction of RFP reporter,[11],-0.0427%
same,relative induction of RFP reporter,[12],-0.474%
same,relative induction of RFP reporter,[13],-0.493%
same,relative induction of RFP reporter,[14],-0.0138%
same,relative induction of RFP reporter,[37],-1.5%
same,relative induction of RFP reporter,[15],-1.2%
same,relative induction of RFP reporter,[16],-0.0216%
O=C(O)CCO [3-hydroxypropanoate],relative induction of RFP reporter,[1],-1.52%
same,relative induction of RFP reporter,[2],-0.0357%
same,relative induction of RFP reporter,[3],0.0132%
same,relative induction of RFP reporter,[4],-0.029%
same,relative induction of RFP reporter,[5],-8.81%
same,relative induction of RFP reporter,[6],-1.71%
same,relative induction of RFP reporter,[7],-0.172%
same,relative induction of RFP reporter,[8],0.0108%
same,relative induction of RFP reporter,[36],3.75%
same,relative induction of RFP reporter,[9],-0.224%
same,relative induction of RFP reporter,[10],-0.286%
same,relative induction of RFP reporter,[11],-0.00696%
same,relative induction of RFP reporter,[12],-0.346%
same,relative induction of RFP reporter,[13],-0.715%
same,relative induction of RFP reporter,[14],0.00446%
same,relative induction of RFP reporter,[37],2.83%
same,relative induction of RFP reporter,[15],-0.514%
same,relative induction of RFP reporter,[16],0.017%
